The sequences below were run against T1, ETS1 (UniProt P14921) (assay: ETS1 binding intensity (PBM fluorescence), ETS1 alone (arbitrary fluorescence units); higher = stronger binding). Details: ETS1 concentration 1 nM; RUNX1 concentration 0 nM.
T1 sequence: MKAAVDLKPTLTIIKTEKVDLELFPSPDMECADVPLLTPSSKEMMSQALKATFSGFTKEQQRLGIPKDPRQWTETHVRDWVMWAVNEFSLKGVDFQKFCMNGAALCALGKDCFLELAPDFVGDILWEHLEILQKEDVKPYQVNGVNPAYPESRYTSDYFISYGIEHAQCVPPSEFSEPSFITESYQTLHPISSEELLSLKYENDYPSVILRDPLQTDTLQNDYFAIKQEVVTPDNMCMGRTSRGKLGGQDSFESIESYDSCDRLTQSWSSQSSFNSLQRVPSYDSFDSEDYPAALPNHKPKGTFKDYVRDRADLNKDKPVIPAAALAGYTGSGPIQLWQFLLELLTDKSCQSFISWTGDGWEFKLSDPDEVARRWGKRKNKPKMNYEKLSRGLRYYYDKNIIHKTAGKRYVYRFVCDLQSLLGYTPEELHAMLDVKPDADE
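Wherever RUNX1 binding intensity (PBM fluorescence), RUNX1 alone is given: Full-length recombinant human RUNX1 bound to double-stranded 36-bp genomic probes on a high-density microarray, scored as Alexa488 fluorescence per spot via anti-RUNX1 antibody, median of four replicate spots.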

| Sequence | ETS1 binding intensity |
| --- | --- |
| GCCGCCTCTTCCTGTGTTGCAAACCACAGGTCCACC | 1250 |
| AGGACCGGAAGTGCCCGAGGGCGGCCGCAGAACGGT | 8870 |
| GGGCCCACATCCGGCGCGCGCAACCGCAGCCTACTG | 1120 |
| CAAACAGGTTCCGGCCGGACTACAGCGCCCACAATG | 432 |
| ACCACGAGCCCAGGATGCGGTTTATGCGCTGTCGGG | 699 |
| ATACTGAGTCATTTCCTGTGGTGTTATTGTGTTGTA | 1760 |
| ACCCGGATGTCGTTGGGCAGGAACTGCGGTGAGGGC | 2580 |
| GGCCCAGGAAAGAGGCAGGGGTGCGGTTTCCCTCCG | 394 |
| GCGGAGCGAGCGGCCGGATGCGGTCACCATAGAGAC | 4210 |
| CCAAGTGTAAAACGGAAGCTCAACCACGAATCTTAC | 1510 |
| CCGCTTCCGGGACGCGAATCGCTCTGCGGCTGCGTC | 556 |
| GGTTTAACGTTTCCGGTTTGTGGCTAGTTTCTTGTC | 7540 |
| TATTCAGGCTTCCGGGTGATGTTTGTGGCCACCCGG | 3800 |
| CTTCACTATGCATCCTGTACTGCAACCACACCAAAC | 587 |
| CCGGGACCGGAAGAGGGAGCCGTGGTTGCTGGAACT | 3040 |
| AGTTTCTTCTTTCCGGTGGGTTTGTGGTCTTGCTGA | 1160 |
| GCCCAGGAAGTGGGTACAAAATGAGCCACAAGACCT | 616 |
| CTGAGCCGGGACCGGAAGCCGCACCGCCCCCCGCGC | 18400 |
| TGATGCACTTCCTGAGGGCCCGCATGTGGTAAACAC | 495 |
| GTCGTCCCGGAAACCGGGATGCGGTTATCAGAGCGA | 1860 |

| Sequence | ETS1 binding intensity |
| --- | --- |
| GCCTGCAGCTTCTTCCTGTGGCTTCTGCATCTCAGG | 4420 |
| CACTTCCTGCCCTCTTCCACTTTCAAAACCACATCA | 869 |
| CACCTGGCCCGGACGGCTGCGGTCTGGAGGGCTGTC | 386 |
| CCTGCCTGACCGGAAGTGCCCGCAACCCCACCGACC | 20600 |
| TTAACCAGACATTTCCTGTGGTCTAAGGTGACCCCA | 859 |
| CTCACAACTCGCGTCCGGCGGAGACCACAATTCCCG | 412 |
| AATGCCGGATATTGGTTCTGGTAAGCCACAAAAAAG | 1720 |
| GGCTCGGTGCTGCTTCCTGTGTGGTCAGGATCACAG | 1870 |
| GACAAAGAGGAAGTCCCCAAAAACCACAATAACAGT | 910 |
| GACCAATGTAAACAAGGATGTGGGTTCTCCGGGCAC | 929 |
| GGGTGCAGACGGGAAGTTGCGGCTGCCAGCGAAGCT | 1680 |
| AGAACCACTTCCTCTCAGTAAACCACAGAGACTGTA | 592 |
| CCCTGGGGCCCCACTTCCTTGCCCACAAGAAAGGAC | 395 |
| GGCTGGGGCGGTATCCTGTGGTCTTACTCTGGTGAC | 445 |
| CCGGGTAGGATCCGGTTGCCTTTCTGCGGTGGAGGA | 410 |
| CGGGACACAGGAAGCCGTTGTGGGGCCCCGGGGCCA | 1960 |
| CCACCCTCCGTCCGGCCGCGACCGCGAGGAGGAAGA | 948 |
| AAACCAGAGAGGAAGTGGCACCACATGGCCAGACTG | 2030 |
| ACGGGGAAGAACGGAAGTGGTTTCCATGATGGTCTG | 6420 |
| GAATGACAGAAGCGGAAACCACATGAAAAAGGTGTT | 2010 |

These sequences were tested against RUNX1 (UniProt Q01196) (assay: RUNX1 binding intensity (PBM fluorescence), RUNX1 alone (arbitrary fluorescence units); higher = stronger binding). Details: RUNX1 concentration 2 nM; ETS1 concentration 0 nM.
Chain of RUNX1 (Q01196 whole entry): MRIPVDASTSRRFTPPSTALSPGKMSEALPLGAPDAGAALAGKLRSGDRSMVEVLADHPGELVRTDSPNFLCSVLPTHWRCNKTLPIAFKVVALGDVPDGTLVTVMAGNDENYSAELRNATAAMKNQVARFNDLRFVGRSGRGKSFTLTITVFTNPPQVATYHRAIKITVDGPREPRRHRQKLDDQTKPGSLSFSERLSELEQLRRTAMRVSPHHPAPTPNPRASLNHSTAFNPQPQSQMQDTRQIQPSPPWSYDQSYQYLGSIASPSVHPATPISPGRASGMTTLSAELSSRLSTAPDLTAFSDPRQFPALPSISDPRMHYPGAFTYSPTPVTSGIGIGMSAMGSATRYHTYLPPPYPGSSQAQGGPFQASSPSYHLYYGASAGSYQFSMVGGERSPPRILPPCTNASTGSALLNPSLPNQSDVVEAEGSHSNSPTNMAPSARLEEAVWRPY
Method: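 Cooperative gcPBM on 36-bp genomic probes with neighbouring ETS1 and RUNX1 sites. Recombinant human RUNX1 (2 nM) was incubated alone or with ETS1 (25 nM) and detected with anti-RUNX1 antibody plus Alexa488 secondary. Values are medians over 4 replicate spots; the RUNX1+ETS1 data were normalised to the RUNX1-only data. The probes sit in constant array flanks that are not printed.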

| Sequence | RUNX1 binding intensity |
| --- | --- |
| GCCGCCTCTTCCTGTGTTGCAAACCACAGGTCCACC | 1570 |
| AGGACCGGAAGTGCCCGAGGGCGGCCGCAGAACGGT | 719 |
| GGGCCCACATCCGGCGCGCGCAACCGCAGCCTACTG | 2530 |
| CAAACAGGTTCCGGCCGGACTACAGCGCCCACAATG | 712 |
| ACCACGAGCCCAGGATGCGGTTTATGCGCTGTCGGG | 2660 |
| ATACTGAGTCATTTCCTGTGGTGTTATTGTGTTGTA | 993 |
| ACCCGGATGTCGTTGGGCAGGAACTGCGGTGAGGGC | 829 |
| GGCCCAGGAAAGAGGCAGGGGTGCGGTTTCCCTCCG | 1060 |
| GCGGAGCGAGCGGCCGGATGCGGTCACCATAGAGAC | 917 |
| CCAAGTGTAAAACGGAAGCTCAACCACGAATCTTAC | 800 |
| CCGCTTCCGGGACGCGAATCGCTCTGCGGCTGCGTC | 832 |
| GGTTTAACGTTTCCGGTTTGTGGCTAGTTTCTTGTC | 1060 |
| TATTCAGGCTTCCGGGTGATGTTTGTGGCCACCCGG | 671 |
| CTTCACTATGCATCCTGTACTGCAACCACACCAAAC | 1350 |
| CCGGGACCGGAAGAGGGAGCCGTGGTTGCTGGAACT | 744 |
| AGTTTCTTCTTTCCGGTGGGTTTGTGGTCTTGCTGA | 1390 |
| GCCCAGGAAGTGGGTACAAAATGAGCCACAAGACCT | 768 |
| CTGAGCCGGGACCGGAAGCCGCACCGCCCCCCGCGC | 828 |
| TGATGCACTTCCTGAGGGCCCGCATGTGGTAAACAC | 834 |
| GTCGTCCCGGAAACCGGGATGCGGTTATCAGAGCGA | 1000 |

| Sequence | RUNX1 binding intensity |
| --- | --- |
| GCCTGCAGCTTCTTCCTGTGGCTTCTGCATCTCAGG | 783 |
| CACTTCCTGCCCTCTTCCACTTTCAAAACCACATCA | 4540 |
| CACCTGGCCCGGACGGCTGCGGTCTGGAGGGCTGTC | 1650 |
| CCTGCCTGACCGGAAGTGCCCGCAACCCCACCGACC | 1180 |
| TTAACCAGACATTTCCTGTGGTCTAAGGTGACCCCA | 1020 |
| CTCACAACTCGCGTCCGGCGGAGACCACAATTCCCG | 863 |
| AATGCCGGATATTGGTTCTGGTAAGCCACAAAAAAG | 836 |
| GGCTCGGTGCTGCTTCCTGTGTGGTCAGGATCACAG | 846 |
| GACAAAGAGGAAGTCCCCAAAAACCACAATAACAGT | 1570 |
| GACCAATGTAAACAAGGATGTGGGTTCTCCGGGCAC | 706 |
| GGGTGCAGACGGGAAGTTGCGGCTGCCAGCGAAGCT | 741 |
| AGAACCACTTCCTCTCAGTAAACCACAGAGACTGTA | 1790 |
| CCCTGGGGCCCCACTTCCTTGCCCACAAGAAAGGAC | 1020 |
| GGCTGGGGCGGTATCCTGTGGTCTTACTCTGGTGAC | 1520 |
| CCGGGTAGGATCCGGTTGCCTTTCTGCGGTGGAGGA | 848 |
| CGGGACACAGGAAGCCGTTGTGGGGCCCCGGGGCCA | 711 |
| CCACCCTCCGTCCGGCCGCGACCGCGAGGAGGAAGA | 841 |
| AAACCAGAGAGGAAGTGGCACCACATGGCCAGACTG | 755 |
| ACGGGGAAGAACGGAAGTGGTTTCCATGATGGTCTG | 831 |
| GAATGACAGAAGCGGAAACCACATGAAAAAGGTGTT | 913 |

— the supplement of paper PMC10681739
